This is a sample that favours compounds with a hit; in the whole collection about 2.9% have one here.
CF NFkB inh: cystic fibrosis NF-kB activation inhibition; KKLEB NF-kB-GFP reporter, PAF-induced, GFP fluorescence overnight; inhibition, % at 5 µM; 0.86% of 360,000 active; AID 588850;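 active = at least 50% inhibition at 5 µM, scaled per plate between neutral and stimulator controls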;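 note: PAF is a Pseudomonas aeruginosa culture filtrate used as stimulus; plate controls were PAF-stimulated DMSO wells for no effect and unstimulated DMSO wells for full effect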
EBV LMP1 NFkB: Epstein-Barr LMP1 NF-kappaB reporter inhibition; LMP1-induced NF-kappaB luciferase reporter cells, luminescence; inhibition, % at 12.5 µM; 0.69% of 350,000 active; in the data active = inhibition above about 41%; inconclusive = no clear call, values can overlap the other calls;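 note: 0% = neutral control wells and 100% = reference inhibitor control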
Shn3 3UTR inh: reduces Shn3 3'UTR luciferase signal in osteoblasts. Clone20 osteoblast Shn3 3'UTR firefly luciferase, 24 h. inhibition, % at 12.5 µM. 0.52% of 360,000 active;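 active = mean inhibition of at least 75% with every replicate also reaching 75%; inconclusive = mean inhibition at least 75% but some replicate below; inactive = mean inhibition below 75%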;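 note: 0% = median of neutral control wells and 100% = pilot-screen positive control compound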
Peg3 prom inh: reduces Peg3 promoter-driven luciferase expression in HeLa. HeLa PEG-Prom luciferase reporter, luminescence, overnight. 1.7% of 360,000 active. inhibition, % at 20 µM;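 active = inhibition of at least 50% at 20 µM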
KKLEB tox: counter-screen for CF NF-kB inhibitors: cytotoxicity | KKLEB CF airway cells viability, ATPlite luminescence, overnight; active compounds read low; cells stimulated with P. aeruginosa culture filtrate | activity change (cytotoxicity), % at 5 µM | 0.36% of 360,000 active | AID 602141;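 active = corrected activity change at or below -50% at 5 µM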
HIF-2a block: blocks HIF-2a reporter activity; AID 624352; 786-0 RCC cells HIF-2a reporter, luciferase luminescence, overnight; inhibition, % at 18.8 µM; 0.72% of 360,000 active;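 active = inhibition of the luminescence signal of 40% or more relative to plate controls, in a single-dose primary screen at 18.75 µM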
* marks the source's active call; other numbers are inactive results; ? = inconclusive; · = no result shown.

SMILES	CF NFkB inh	EBV LMP1 NFkB	Shn3 3UTR inh	Peg3 prom inh	KKLEB tox	HIF-2a block
Cc1ccc(C)c(NC(=O)C(Sc2nc3ccccc3c(=O)n2CC(C)C)c2ccccc2)c1 (centres undefined)	105.0*	-11.0	70.1	56.8*	-93.3*	-6.3
O=C(Nc1nc(-c2ccccn2)cs1)c1ccc([N+](=O)[O-])o1	10.0	1.1	87.7*	46.0	5.5	-17.2
CCCSc1nnc(CSc2nc3ccccc3s2)n1-c1ccccc1	9.3	7.6	87.3*	29.7	-4.9	9.5
O=c1[nH]c(C2CCN(S(=O)(=O)c3cccc(C(F)(F)F)c3)CC2)nc2c1nnn2Cc1cccc(F)c1	15.3	-17.2	3.7	51.4*	-12.6	22.0
COc1ccc(/C=C2\SC(=S)N(CCC(=O)Nc3ccc(C(=O)O)cc3)C2=O)cc1OC	-6.8	-4.8	-18.9	1.6	1.1	21.4
CC(=O)c1sc(NC(=O)COc2ccc(C(C)C)c(C)c2)nc1C	1.4	0.9	32.4	21.5	-14.3	1.1
Cc1ccc(C)c(NC(=O)C(Sc2ncnc3ccccc23)c2ccccc2)c1 (centres undefined)	9.2	12.5	18.4	58.5*	-21.0	15.3
O=[N+]([O-])c1ccc(/C=C/c2ccc3ccccc3n2)cc1	-51.9	4.2	19.8	-42.5	-27.6	-5.5
COC(=O)c1c(C)[nH]c(C(=O)C(C)OC(=O)c2c(C)noc2C)c1C (centres undefined)	5.7	0.1	16.6	-5.4	0.0	9.8
Cc1cc(=S)[nH]c2ccccc12	8.5	62.6*	4.4	-4.8	-1.3	15.9
COc1ccc(C(=O)Nc2c(C(C)(C)C)nn(C)c2C(C)(C)C)cc1	-1.2	1.2	-4.1	9.4	-0.9	14.7
CC(=NNc1ccc2ccccc2n1)c1ccccc1O	-34.9	-1.6	17.9	36.6	-37.1	43.4*
COc1ccc(Cl)cc1N/C(N)=N/c1nc(CSc2ccc(C)cc2)cc(=O)[nH]1	7.6	9.2	80.2*	4.4	-14.4	-12.2
Cn1c(=O)n(C)c2cc([N+](=O)[O-])c(N3CCN(S(=O)(=O)c4ccc(C(C)(C)C)cc4)CC3)cc21	-6.3	0.4	85.4*	-6.3	11.8	-8.8
CNC(=O)C1=NCCCc2cc(OC)c(OC)cc21	1.6	64.2*	-3.4	-1.7	-6.5	5.9
CCCCC1(C)NC(=O)N(CC(=O)Nc2cc(S(=O)(=O)N3CCOCC3)ccc2Cl)C1=O (centres undefined)	-11.6	-10.9	-3.6	-3.8	-15.6	13.0
CC(=O)c1cccc(NC(=O)Nc2ccc3c(c2)OCO3)c1	31.2	0.3	-52.9	-274.9	-16.1	-231.1
O=C(O)c1cc2nccc(-c3ccco3)n2n1	-9.2	-9.0	·	-0.5	-2.6	9.5
O=C(CCC(=O)OCC(=O)c1ccc(C(F)(F)F)cc1)OCC(=O)c1ccc(C(F)(F)F)cc1	4.3	·	-4.4	1.9	-5.9	16.5
O=C(N/N=C/c1ccc(O)c2ncccc12)c1cccc(Br)c1	31.8	-10.1	90.9*	8.4	-11.8	0.0
COc1ccc(C(=O)c2sc(Nc3ccccc3)c(C(=O)Nc3ccc(OC)c(OC)c3)c2N)cc1	10.4	1.1	4.0	4.3	-12.2	-77.8
COc1ccc2[nH]c3c(c2c1)CCN1C(=O)C(CC(=O)NC/C=C(\C)CCC=C(C)C)C[C@H](C(=O)N2CCOCC2)[C@@]31CCC1CCCC1 (some centres undefined)	-16.4	9.5	35.8	58.8*	8.0	-0.4
CCN(CC)c1ccc(C(=O)NNC(=O)CCNC(=O)c2ccccc2)cc1	1.8	0.1	-15.0	-58.1	10.2	-41.8
O=C(CCCl)Nc1nc2c(s1)CCc1ccccc1-2	-8.2	-15.5	57.7	54.5*	-38.2	-34.0
c1ccc(-c2cc3nc(NCC4CC4)nc(NCC4CCCCC4)c3s2)cc1	81.7*	·	87.6*	93.2*	-83.7*	15.6
Cc1ccc2cc(CN(Cc3ccco3)S(=O)(=O)c3c(C)ccc4nsnc34)c(=O)[nH]c2c1	-6.9	-1.4	2.1	6.4	13.6	0.0
CCOc1ccccc1C(=O)NC1CC2CCCC(C1)N2Cc1nnnn1Cc1ccco1 (centres undefined)	0.8	57.2*	33.8	19.6	1.9	3.2
O=C(Cc1ccc(Cl)cc1Cl)NCC1(N2CCOCC2)CCCCC1	6.9	-6.6	-9.8	4.0	5.8	10.8
O=C(NCc1ccc(F)cc1)C(c1ccc(Cl)cc1)N(C(=O)c1csnn1)C1CC1 (centres undefined)	-6.2	-5.1	10.0	17.3	5.1	3.2
Oc1ccccc1N=N/C(=N/Nc1ccccc1O)c1ccccc1	-3.8	-2.5	-7.3	-0.5	9.5	12.9
